RE007 growth inh: less growth of the S. pombe RE007 Vpr strain; S. pombe RE007 Vpr strain, BacTiter-Glo ATP luminescence, 24 h; Potency, µM (titrated, usually from 92.2 µM), inactives show top-dose activity change, negative = less growth, most hits filed as inhibitors; hit rate 0.21% among 360,000; AID 651644; active = well fitted falling curve with a large enough effect; inconclusive = small, poorly fitted or top-dose-only effect; inactive = no such curve, though single readings can be large or run the other way; also: potency is read from the fitted curve at half-maximal effect; nearly all actives have a fitted effect of over 50% in size
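Fission yeast RE007 carrying one integrated HIV-1 vpr copy, seeded at OD 0.01 in PMG+AL medium with 23 nL pinned compound. Grown 24 h at 30 degrees; viability read by BacTiter-Glo luminescence after 5 min.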
HCMV inh: inhibitors of human cytomegalovirus. HFF cells, HCMV-luciferase reporter, 72 h; stronger effect = lower value. activity change, negative = inhibition, % at 57.5 µM. hit rate 4.5% among 410,000. AID 1259415; in the data active = activity change below about -60%; inconclusive = no clear call, values can overlap the other calls; inactive = above about -39%
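Human foreskin fibroblasts infected with luciferase-reporter HCMV at MOI 1 PFU/cell, compounds at two doses. Luciferase measured 72 h post infection; normalized to buffer-only basal and Salinomycin (10uM) controls.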
TbPYK inhibitor: blocks Trypanosoma brucei pyruvate kinase | TbPYK enzyme, Kinase-Glo Plus ATP luminescence, 45 min | Potency, µM (highest dose often 76.8 µM), for inactives: at the highest dose activity, negative = inhibition, hits mostly inhibitors | hit rate 0.12% among 410,000 | Q57TT1 | AID 624173; also: potency is read from the fitted curve at half-maximal effect; nearly all actives have a fitted effect of over 50% in size
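Assay buffer: 50 mM TEA pH 7.2, 100 mM KCl, 10 mM MgCl2, 0.05% BSA, 0.01% Tween-20. Pyruvate kinase from T. brucei plus substrate met compound, then ADP (130 uM final). Luminescence was read post 45 min RT.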
FMDV inh: foot and mouth disease virus antiviral activity | FMDV antiviral cell-based qHTS | Potency, µM (titrated, usually from 57.9 µM), for inactives: top-dose activity change, negative = inhibition, most hits filed as inhibitors | hit rate 1.2% among 410,000 | AID 1159524; calls by dose curve; tested in HEK293T cells; also: read-out not given here; potency is read from the fitted curve at half-maximal effect; nearly all actives have a fitted effect of over 45% in size
Sm TGR block: inhibitors of Schistosoma mansoni thioredoxin glutathione reductase; Q962Y6; purified TGR, DTNB reduction, TNB absorbance 405 nm; Potency, µM (doses to about 114 µM), without a hit: at the highest dose activity change, negative = inhibition, hits mostly inhibitors; hit rate 3% among 360,000; AID 485364; also: potency is read from the fitted curve at half-maximal effect; nearly all actives have a fitted effect of over 60% in size
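Kinetic colorimetric format: TGR-catalysed, NADPH-driven DTNB reduction monitored via TNB absorbance. Enzyme dispensed at 20 nM; compound exposure 15 min at room temperature before reaction start.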
Giardia FBPA inh: Giardia lamblia aldolase inhibition | purified Giardia FBPA | Potency, µM (titrated, usually from 59.6 µM), inactives show at the top dose activity, negative = inhibition, most hits filed as inhibitors | hit rate 0.71% among 290,000; also: potency is read from the fitted curve at half-maximal effect; nearly all actives have a fitted effect of over 55% in size
Target sequence (A8B2U2 whole entry, looked up): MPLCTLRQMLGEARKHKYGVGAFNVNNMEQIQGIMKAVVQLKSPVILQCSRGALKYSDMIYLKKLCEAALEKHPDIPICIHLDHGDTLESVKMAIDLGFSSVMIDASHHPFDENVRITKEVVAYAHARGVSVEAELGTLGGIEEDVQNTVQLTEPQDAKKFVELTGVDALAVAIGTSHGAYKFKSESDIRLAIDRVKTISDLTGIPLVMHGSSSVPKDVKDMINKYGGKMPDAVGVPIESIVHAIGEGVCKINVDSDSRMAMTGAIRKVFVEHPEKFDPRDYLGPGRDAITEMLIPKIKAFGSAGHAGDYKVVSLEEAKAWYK
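Giardia FBPA (40 nM reagent) was preincubated 10 min at RT with compound (up to 57.5 uM final), then substrate plus GAPDH/TPI/NAD/arsenate coupling system with diaphorase/resazurin was added; resorufin fluorescence (525/598 nm) was read after 20 min.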
Numbers without * were called inactive; [ ] = remark or other dose. Rows were chosen to be rich in hits. Some 7.7% of all compounds tested hit in one or more screens of this group. Unless noted, calls follow the shape of the dose curve; as a rule, active = well fitted curve in the direction sought with a large enough effect; inconclusive = small, poorly fitted or top-dose-only effect, or another doubt; inactive = no such curve, though single readings can be large; an effect the other way counts as inactive or inconclusive. % is scaled to controls: 0 for no effect and ±100 for the full control effect.

Screening Cc1ccc(NC(=S)NCCc2c[nH]c3ccccc23)c(C)c1 returned RE007 growth inh 37%, HCMV inh -90*, TbPYK inhibitor 5%, FMDV inh 14%, Sm TGR block 6% and Giardia FBPA inh 0%.
Screening CC(C)C(=O)N1CCN(c2ccccc2NC(=O)c2ccc([N+](=O)[O-])o2)CC1 returned RE007 growth inh -4%, HCMV inh -73*, TbPYK inhibitor -5%, FMDV inh 0%, Sm TGR block inconclusive and Giardia FBPA inh 8%.
For NC1=NC(=O)C(CC(=O)c2ccc(Cl)cc2)S1 (centres undefined) the results were RE007 growth inh -7%, HCMV inh -12, TbPYK inhibitor -10%, FMDV inh -17%, Sm TGR block 20µM* and Giardia FBPA inh 5%.
For O=C(Nc1ccc(-c2cn3cccnc3n2)cc1)c1cc(Br)ccc1Cl the results were HCMV inh -12, TbPYK inhibitor 0%, FMDV inh -5% and Sm TGR block -1%.
Screening O=C(O)/C=C/C(=O)Nc1ccccc1-c1ccccc1NC(=O)/C=C/C(=O)O returned RE007 growth inh -5%, HCMV inh -15, TbPYK inhibitor -10%, FMDV inh -4%, Sm TGR block 8.9µM* and Giardia FBPA inh -2%.
C/C(CCN1CCCc2nc(C)c(C)cc21)=N\O[C@@H](C)CN1CCCc2nc(C)c(C)cc21 was read as Giardia FBPA inh 1%[12.9 µM].
`COc1ccc(/C=C/C(=O)c2nc3ccccc3n2CC(=O)c2ccc(OC)cc2)cc1` gave RE007 growth inh 10%, HCMV inh 19, TbPYK inhibitor -11%, FMDV inh -11%, Sm TGR block 11% and Giardia FBPA inh -4%.
`CC1CCC2C(=O)N3C(CCC(C)[C@@H]3c3cccc(N4CCOCC4)c3)C(=O)N2C1c1cccc(N2CCOCC2)c1` (some centres undefined) gave Giardia FBPA inh 1%[12.9 µM].
Screening Cc1ccc(/C=C/C(=O)NCCc2c[nH]c3ccccc23)o1 returned RE007 growth inh 7%, HCMV inh -27, TbPYK inhibitor -22%, FMDV inh 19%, Sm TGR block 14µM* and Giardia FBPA inh -2%.
Screening Cc1cccc(CSC(Nc2ccc(F)cc2)=C(C#N)C#N)c1 returned RE007 growth inh -6%, HCMV inh -102*, TbPYK inhibitor -10%, FMDV inh inconclusive, Sm TGR block -19% and Giardia FBPA inh 0%.
O=C(Nc1nc2ccc(F)cc2s1)c1nc(S(=O)(=O)Cc2ccccc2)ncc1Cl was read as HCMV inh -107*, TbPYK inhibitor 1%, FMDV inh 28µM* and Sm TGR block inconclusive.
For CCCCN(C)CCNC(=O)C1CCCN(S(=O)(=O)c2ccc3c(c2)oc(=O)n3C)C1 (centres undefined) the results were HCMV inh 4, TbPYK inhibitor 2%, FMDV inh -2% and Sm TGR block 0%.
Screening CC12CC[C@H]3[C@@H](CCC4(O)C[C@H](O)CCC34/C=N/NC(=O)Cc3ccccc3)C1(O)CCC2C1=CC(=O)OC1 (some centres undefined) returned RE007 growth inh 14%, HCMV inh -66*, TbPYK inhibitor 4%, FMDV inh 11%, Sm TGR block -1% and Giardia FBPA inh 7%.
Screening C=Cc1ccc(Cn2c(C)c(CNCc3ccc(SC)cc3)c(C(=O)O)c2C)cc1 returned HCMV inh 6, TbPYK inhibitor 0%, FMDV inh -1% and Sm TGR block -3%.
Screening O=C(NC1CCCC1)C1CCN(C(=O)NCc2ccccc2)CC1 returned RE007 growth inh -1%, HCMV inh -63*, TbPYK inhibitor 4%, FMDV inh -22%, Sm TGR block 11% and Giardia FBPA inh 6%.
Screening CCc1cc2cc(C)cc(C)c2[nH]c1=S returned RE007 growth inh 33%, HCMV inh 46, TbPYK inhibitor 11µM*, FMDV inh -8%, Sm TGR block -6% and Giardia FBPA inh -7%.
`O=C(N/N=C/c1sc2ccccc2c1O)c1cccc2ccccc12` gave RE007 growth inh 6%, HCMV inh -104*, TbPYK inhibitor 1%, FMDV inh 28%, Sm TGR block -11% and Giardia FBPA inh -4%.
Screening Cc1cccc(Nc2nnc(-c3ccc(N4CCOCC4)c([N+](=O)[O-])c3)c3ccccc23)c1 returned RE007 growth inh 1%, HCMV inh -68*, TbPYK inhibitor 3%, FMDV inh -13%, Sm TGR block 3% and Giardia FBPA inh -4%.
COc1cccc(/C=N/Nc2nc3ccccc3[nH]2)c1OC was read as RE007 growth inh -25%, HCMV inh 154, TbPYK inhibitor -1%, FMDV inh 43%, Sm TGR block 2% and Giardia FBPA inh 0%.
Screening CCc1ccc(OCC2c3cc(OC)c(OC)cc3CCN2C(=O)c2ccc(S(=O)(=O)N3CCCC3)cc2)cc1 (centres undefined) returned HCMV inh -3, TbPYK inhibitor -4%, FMDV inh -5% and Sm TGR block 6%.
`COc1ccc(C(C(=O)NC2CCCC2)N(C(=O)c2snc(C(N)=O)c2N)c2ccccc2OC)cc1OC` (centres undefined) gave RE007 growth inh -5%, HCMV inh -25, TbPYK inhibitor 3%, FMDV inh 2% and Sm TGR block -11%.
C=Cc1ccc(CN2C(=O)N(c3ccc(CC)cc3)S(=O)(=O)c3ccccc32)cc1 was read as HCMV inh -5, TbPYK inhibitor -4%, FMDV inh -12% and Sm TGR block 5%.
O=[N+]([O-])C(=C1Nc2ccccc2N1)C(Cl)=C(Cl)Cl was read as RE007 growth inh 3%, HCMV inh 31, TbPYK inhibitor -3%, FMDV inh inconclusive, Sm TGR block 3.2µM* and Giardia FBPA inh inconclusive.
`CC(Sc1nnnn1C)C(=O)Nc1ccccc1-c1ccccc1` (centres undefined) gave RE007 growth inh -3%, HCMV inh inconclusive, TbPYK inhibitor -5%, Sm TGR block -18% and Giardia FBPA inh 1%.
`COc1ccc(CCNC(=S)NC2CCN(Cc3ccccc3)CC2)cc1` gave RE007 growth inh 1%, HCMV inh -72*, TbPYK inhibitor -10%, FMDV inh -22%, Sm TGR block -1% and Giardia FBPA inh inconclusive.
COCCN(C(=O)CC(C)(C)C)c1nnc(-c2cccnc2)s1 was read as RE007 growth inh 3%, HCMV inh -13, TbPYK inhibitor -7%, FMDV inh -9%, Sm TGR block -8% and Giardia FBPA inh 2%.
CCCCCOC(=O)c1ccc(OC(=O)c2sc3ncn(Cc4cccc(F)c4)c(=O)c3c2C)cc1 was read as HCMV inh -2, TbPYK inhibitor -12%, FMDV inh -11% and Sm TGR block 11%.
Screening COc1cccc(CNCc2cccn2-c2nnc(N3CCN(c4ccccc4)CC3)s2)c1 returned HCMV inh -28, TbPYK inhibitor -1%, FMDV inh inconclusive and Sm TGR block -3%.
CCN(CC)c1cc(C)c2cc(NC(=O)/C=C/c3cc(OC)c(OC)c(OC)c3)ccc2n1 was read as HCMV inh -100*, TbPYK inhibitor 1%, FMDV inh -23% and Sm TGR block -15%.
